Source: PubChem
GAA inhib = alpha-glucosidase (human) inhibition | Potency, µM (doses to about 76.9 µM), inactives show at the highest dose activity change, negative = inhibition, actives largely listed as inhibitors | actives 0.005% (n = 200,000) | P10253 | purified human GAA, 4-MU-alpha-glucoside fluorescence | AID 1466;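 note: potency is the fitted concentration of half-maximal effect; plate controls were uninhibited enzyme wells for no effect and no-enzyme background for full effect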
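Read-out is 4-methylumbelliferone fluorescence (Ex 365/Em 440 nm) after NaOH/glycine stop at pH 10. Enzyme 4 nM, substrate 400 uM, pH 5.0 citrate buffer, 20 min room temperature; AC50 from Hill-equation concentration-response.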
GLA spleen mod = inhibits or activates alpha-galactosidase in human spleen homogenate; human spleen homogenate, 4MU-alpha-Gal fluorescence, 40 min; Potency, µM (top dose mostly 80 µM), inactives show at the top dose activity change, negative = inhibition, actives largely listed as inhibitors; P06280; actives 0.008% (n = 240,000);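 note: potency is the fitted concentration of half-maximal effect; 0% = enzyme with vehicle and -100% = no enzyme basal signal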
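Human spleen homogenate (1 ug) was the enzyme source, with 4-methylumbelliferyl-alpha-D-galactopyranoside (1 mM final) in pH 5.0 citrate buffer with 0.01% Tween-20. Compounds were titrated; after 40 min at 37C, NaOH/glycine stop, 4-MU fluorescence read; AC50 from Hill fits.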
N370S GC = inhibitors or activators of N370S glucocerebrosidase for Gaucher disease; P04062; N370S GC spleen homogenate, 4MU-glucoside fluorescence; Potency, µM (doses to about 59.4 µM), for inactives: top-dose activity change, negative = inhibition, most hits filed as inhibitors; actives 0.092% (n = 330,000); AID 2101;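 note: potency is the fitted concentration of half-maximal effect; 0% = full enzyme activity and -100% = no enzyme basal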
GAA spleen mod = inhibits or activates alpha-glucosidase in human spleen homogenate; P10253; human spleen homogenate, 4-MU-alpha-glucoside fluorescence; Potency, µM (series often up to 79.9 µM), for inactives: at the highest dose activity change, negative = inhibition, actives largely listed as inhibitors; actives 0.006% (n = 240,000); AID 2112;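 note: potency is the fitted concentration of half-maximal effect; 0% = enzyme with vehicle and -100% = no enzyme basal signal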
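Compounds were titrated against alpha-glucosidase in spleen homogenate at pH 5.0, with 1 mM 4-methylumbelliferyl substrate for 40 min at 37 C. Reactions were quenched with pH 10 NaOH/glycine and fluorescence measured.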
GAA glycogen = inhibitors or activators of human alpha-glucosidase glycogen cleavage | recombinant GAA, glycogen substrate, Amplex Red glucose oxidase fluorescence | Potency, µM (titrated, usually from 76.4 µM), for inactives: at the highest dose activity change, negative = inhibition, actives largely listed as inhibitors | actives 0.38% (n = 300,000);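 note: potency is the fitted concentration of half-maximal effect; 0% = full enzyme reaction and -100% = no-enzyme basal signal; the screen sought inhibitors and activators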
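Recombinant enzyme (4 nM final) with compounds titrated up to 77 uM and bovine liver glycogen (30 ug) in citrate pH 5.0, 0.01% Tween-20, 37 C 40 min. Released glucose detected by Amplex Red/glucose oxidase (Ex 573/Em 610); AC50 from Hill fits.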
GLA inh pH 4.5 = blocks human alpha-galactosidase A at pH 4.5; purified enzyme, 4-MU-alpha-Gal fluorescence, pH 4.5; activity change, negative = inhibition, % at 105 µM; P06280; AID 1467; 230,000 tested, under 10 active;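 note: 0% = full activity with enzyme and -100% = basal without enzyme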
Target sequence (P06280 whole entry, looked up): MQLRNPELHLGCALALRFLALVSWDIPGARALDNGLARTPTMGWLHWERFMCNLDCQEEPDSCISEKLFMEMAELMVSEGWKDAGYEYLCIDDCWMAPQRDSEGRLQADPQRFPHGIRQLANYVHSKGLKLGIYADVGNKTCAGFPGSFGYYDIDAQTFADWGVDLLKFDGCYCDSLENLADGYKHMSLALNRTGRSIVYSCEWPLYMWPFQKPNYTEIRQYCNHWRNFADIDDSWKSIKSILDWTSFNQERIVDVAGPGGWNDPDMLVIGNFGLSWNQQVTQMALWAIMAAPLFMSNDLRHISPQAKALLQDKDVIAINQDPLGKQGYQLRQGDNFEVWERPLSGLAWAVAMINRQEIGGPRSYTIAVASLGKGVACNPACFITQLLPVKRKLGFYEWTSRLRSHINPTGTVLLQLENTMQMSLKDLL
The depositor's hits bear a star; ? = inconclusive; · = no result shown; [ ] = remark or other dose. The list is not random: actives were taken first. Their share in the collection is about 0.41%. Calls come from the whole dose curve; as a rule, active = well fitted curve in the direction sought with a large enough effect; inconclusive = small, poorly fitted or top-dose-only effect, or another doubt; inactive = no such curve, though single readings can be large; an effect the other way counts as inactive or inconclusive.

SMILES | GAA inhib | GLA spleen mod | N370S GC | GAA spleen mod | GAA glycogen | GLA inh pH 4.5
CCOC(=O)c1c(NC(=O)c2cc(=O)c3ccc(C)cc3o2)sc(C)c1C | · | · | · | · | -4%[76.3 µM] | ·
Cc1cc(C)c2c(-n3cccc3)c(C(=O)NNS(=O)(=O)c3ccc(Br)cc3)sc2n1 | -5% | 6% | ? | -6% | 18µM* | -5
CCN1C(=O)c2ccccc2Sc2ccc(C(=O)NCCCN3CCOCC3)cc21 | 1% | 7% | -9% | 0% | -11% | 8[21.1 µM]
COc1cc(C2Nc3ccc4ncccc4c3C3=C2C(=O)CCC3)cc(OC)c1O (configuration not stated) | -3% | -8% | -3% | -5% | 45µM* | -7
O=C(Cn1cc(S(=O)(=O)Cc2cccc(Cl)c2)c2ccccc21)Nc1ccccc1Cl | · | · | · | · | -4%[76.3 µM] | ·
COc1ccc(C2=Nc3ccccc3OC2)cc1 | 0% | 8% | 21% | 2% | 25µM* | ?
COc1ccc2[nH]cc(CCNc3ccnc(-c4ccc5c(c4)OCO5)n3)c2c1 | · | ? | ? | -4% | · | ·
COc1cc(C(Nc2ccccn2)c2ccc3ccc(C)nc3c2O)cc(OC)c1O (configuration not stated) | 3% | -1% | -6% | 1% | 18µM* | -3
COc1ccc(CCNC(=O)c2cc(Nc3cc(C)cc(C)c3)nc3ccccc23)cc1OC | · | · | · | · | 4%[76.3 µM] | ·
CCNC(=S)N/N=C(\C)c1ccc2ccccc2c1OC(F)F | 3% | 2% | -13% | 4% | 50µM* | -2
CC(=O)c1ccc(NC(=O)COc2ccccc2-c2nc(C)no2)cc1 | · | · | · | · | 7.1µM* | ·
COc1cccc(C(=O)Nc2ccc3nc(N4CCOCC4)cc(C)c3c2)c1 | -6% | 6% | 10µM* | 8% | -3% | -9
COc1cc(/C=N/N(C)C)cc(Br)c1O | · | 4% | 0% | -4% | 4.5µM* | -15
CC1(C)C([N+](=O)[O-])C(c2ccc(F)cc2)NC(c2ccc(F)cc2)C1[N+](=O)[O-] (configuration not stated) | · | 5% | 7% | 1% | -3% | -8
COc1ccc(NCc2nnc(SCC(=O)c3ccc(OC)cc3)n2C)cc1 | 7% | -4% | -23% | -1% | 12µM* | 2
Cc1cccc(CNc2ncc(-c3cccc([N+](=O)[O-])c3)n2C)c1 | -1% | -2% | -4% | 3% | ? | 3
Cc1ccc(C(=O)OC[C@H]2O[C@H](Cl)C[C@@H]2OC(=O)c2ccc(C)cc2)cc1 | · | 2% | 11% | -2% | · | -1
N#CCCCS(=O)(=O)c1nnnn1-c1ccc(F)cc1Br | · | -4% | -13% | 7% | · | 1
CCN1CCCc2cc(CN(CCN3CCOCC3)C(=S)Nc3cccc(C)c3)ccc21 | -4% | -8% | -24% | -3% | ? | -27
C=CCOc1cccc(CNc2ccc3[nH]c(=O)[nH]c3c2)c1 | -2% | -8% | -13% | -1% | 28µM* | -4
CC(CCc1ccccc1)NC(=O)CN1CCN(c2ccc(O)cc2)CC1 (configuration not stated) | ? | -5% | -3% | 0% | 4.4µM* | 1
Oc1ccccc1N1CCN(c2ncccn2)CC1 | 0% | -24% | 4% | -2% | 7.9µM* | -3
Oc1ccc(Br)cc1-c1nc2cnccn2c1NC1CCCC1 | 0% | -16% | 5% | -5% | 16µM* | -11
Cc1ccc(CNc2ccc3c(c2)OCO3)cc1 | 5% | -4% | -5% | 7% | -27% | 0
COc1cccc(-c2nc(N(C)C)c3ccccc3n2)c1 | · | -3% | -9% | 5% | · | ·
SMILES | GAA inhib | GLA spleen mod | N370S GC | GAA spleen mod | GAA glycogen | GLA inh pH 4.5
COc1ccc(CNC(=O)CN(c2ccc(C)cc2)S(=O)(=O)c2c(C)n[nH]c2C)cc1 | · | · | · | · | -4%[76.3 µM] | ·
COc1cccc(Nc2ncc3nc(CCc4ccccc4)c(=O)n(C)c3n2)c1 | · | 0% | -1% | -4% | · | ·
O=C(O)c1ccc(CN2C(=O)CSC2=S)cc1 | -4% | -13% | 2% | -7% | 18µM* | 8
CCOC(=O)c1[nH]c2c(c1Cc1ccccc1OC)C(=O)CC(c1ccccc1)C2 (configuration not stated) | · | · | · | · | -9%[76.3 µM] | ·
Cc1cc(C)c2nc(N(CCCN(C)C)C(=O)c3ccc(S(=O)(=O)N4CCCCCC4)cc3)sc2c1 | · | · | 16µM* | · | · | ·
CCC(=Nc1ccccc1OC)C1=C(O)CC(c2ccccc2)CC1=O (configuration not stated) | 2% | -3% | -5% | 1% | -1% | -13
CCN1C(=NCCc2cccs2)N[C@@H](CCc2ccccc2)[C@H](C(=O)NCCc2cccs2)[C@H]1C | · | · | -10% | · | 18%[76.3 µM] | ·
Cc1cc(C)c2c(=O)n(-c3ccccc3)[nH]c2n1 | -3% | -6% | -16% | -6% | -25% | 8
CCOC(=O)c1ccc(N2C(=O)c3n[nH]c(C)c3C2c2ccccc2OC)cc1 (configuration not stated) | · | · | · | · | 1%[76.3 µM] | ·
Cc1ccc(S(=O)(=O)N/N=C/c2cc([N+](=O)[O-])ccc2O)cc1[N+](=O)[O-] | -12% | 4% | 2% | 7% | -6% | -8
C(=N\Nc1nc2ccccc2[nH]1)/c1cccc2cccnc12 | -13% | 0% | -29% | -6% | 35µM* | 2
COC(=O)c1cc(O)c(OCc2ccccc2)c(O)c1 | -3% | 4% | -2% | -15% | -25% | -5
Cc1ccc2nc(-c3ccc(SCC(=O)N4CCc5ccccc54)nc3)[nH]c2c1 | 4% | 4% | 3.2µM* | -3% | -6% | -4
COc1ccc(Nc2c(-c3ccc(C)o3)nc3cc(C)ccn23)cc1 | · | · | · | · | 5.6µM* | ·
Cc1cc(Nc2ccc(Cl)cc2)nc(NCc2ccccc2)n1 | -1% | 0% | 22µM* | -10% | 6% | 0
CCOc1c(Br)cc(CNc2ccc(N3CCN(C(C)=O)CC3)cc2)cc1OC | · | 1% | -29% | -1% | 32µM* | -9
COc1cccc(Cn2c(=O)n(-c3cc(C)cc(C)c3)c(=O)c3oc4ccccc4c32)c1 | · | · | · | · | 8%[76.3 µM] | ·
Cc1ccc(-n2c(=O)c3ccc(C(=O)NCc4ccco4)cc3n(Cc3ccccc3Cl)c2=O)cc1 | · | · | · | · | -6%[76.3 µM] | ·
CCOC(=O)c1[nH]c2ccccc2c1NC(=S)Nc1ccccc1C | -8% | 9% | 3% | -3% | 14µM* | 1
CC(C)NC(=O)c1ccc(S(=O)(=O)N(C)C)cc1 | 0% | 4% | 3% | 5% | 23% | 6
CC(C)c1ccc(/C=N/Nc2cc(N3CCOCC3)nc(N3CCOCC3)n2)cc1 | -8% | 4% | -12% | 2% | -5% | -10
CCN(C(=O)c1cc(S(=O)(=O)N2CCOCC2)cn1C)c1ccc(OC)cc1 | · | · | · | · | 15%[76.3 µM] | ·
